Screening results from PubChem.
Many of the other results were omitted from the sample, so hits are more common in it than they were.
PINK1 expr mod = PINK1 expression modulation; PINK1 immunofluorescence, high-content cytometry, 24 h; Potency, µM (highest dose often 76.6 µM), actives largely listed as activators; hit rate 0.2% among 410,000; AID 624263; active = well fitted activation curve with a large enough effect; inconclusive = small, poorly fitted or top-dose-only effect; cell line not stated here; also: nearly all actives have a fitted effect of over 65% in size
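Cells are seeded, rested 12 hours, then given compound at five concentrations or DMSO for 24 hours. After fixation, blocking and antibody staining, PINK1 amount and mitochondrial localization are scored; CCCP serves as control.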
HttQ103 aggreg = mutant huntingtin aggregation inhibition | PC12 HttQ103-GFP aggregates, Acumen cytometry, 40 h | Potency, µM (highest dose often 46.1 µM), most hits filed as inhibitors | hit rate 1.1% among 220,000 | AID 1688; also: nearly all actives have a fitted effect of over 60% in size
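Quantitative HTS on tebufenozide-induced (100 nM) PC12 cells stably expressing polyQ103 Huntingtin exon 1–GFP. Reduction of bright GFP aggregates, detected by laser scanning cytometry after lysis, identified actives across the titration.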
Epigenetic derep = epigenetic control regulation, reporter derepression | murine LDR cells, GFP reporter derepression, 30 h | Potency, µM (titrated, usually from 53.9 µM), hits mostly activators | hit rate 0.2% among 280,000; also: nearly all actives have a fitted effect of over 60% in size
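Derepression of a silenced CMV-GFP reporter in murine LDR cells is scored by enumerating GFP-positive cells with a laser-scanning microplate cytometer after 30 hours of treatment at 37 C.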
HTT ATP protect = cytoprotection in Huntington HTT-Q103 PC12 cell model. PC12 HTT-Q103 induced, cytoprotection, ATP luminescence, 40 h. Potency, µM (highest dose often 56.4 µM), hits mostly activators. hit rate 0.14% among 230,000. AID 1471; also: nearly all actives have a fitted effect of over 45% in size
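Rat PC12, Q103 Htt exon1-GFP fusion, ecdysone promoter; tebufenozide inducer 100 nM final; compound titration; qHTS, 1500 cells/well; ATPlite luminescent read.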
Of the large screens only hits and unclear results are named; the others gave an inactive call; ! = repeats disagree. Unless noted, calls follow the shape of the dose curve; as a rule, active = well fitted curve in the direction sought with a large enough effect; inconclusive = small, poorly fitted or top-dose-only effect, or another doubt; inactive = no such curve, though single readings can be large; an effect the other way counts as inactive or inconclusive.

Cc1cc(C)n(-c2nnc(N3CCN(c4ccc(F)cc4)CC3)nn2)n1	HttQ103 aggreg 11µM
CC1CC(C)CN(S(=O)(=O)c2ccc(C(=O)NCCCn3ccnc3)cc2)C1 (centres undefined)	HttQ103 aggreg 7.9µM
COc1ccccc1CNC(=O)C/C(C)=N/NC(=O)Cc1ccc(OC)c(OC)c1	none
C#CCOc1ccc(/C=C2\SC(=S)N(Cc3cccnc3)C2=O)cc1	none
CC(=O)N1CCN(c2ccc(Nc3ncnc4c3oc3ccccc34)cc2)CC1	HttQ103 aggreg 17.8µM
O=C(c1cnn2c1NC(c1ccco1)CC2C(F)(F)F)N1CCN(c2cccc(Cl)c2)CC1 (centres undefined)	HttQ103 aggreg 22µM
COc1ccc(/C=N\NC(=O)O)cc1	none (no result: PINK1 expr mod, HttQ103 aggreg, Epigenetic derep)
O=C(c1cccnc1)N1C2CCC1CC(O)(c1ccc(F)cc1)C2 (centres undefined)	none (no result: PINK1 expr mod)
CC(=O)Nc1cccc(NC(=O)CSc2nnc3ccc(-c4ccncc4)nn23)c1	none (no result: HttQ103 aggreg, Epigenetic derep, HTT ATP protect)
COc1ccc(NS(=O)(=O)c2ccc(N/N=C/c3ccc(N4CCOCC4)cc3)c([N+](=O)[O-])c2)cc1	HttQ103 aggreg 2µM (no result: HTT ATP protect)
O=C(CN1CCCc2ccccc21)N/N=C/c1c(O)ccc2ccccc12	HttQ103 aggreg 10µM
CCOC(=O)CNC(=O)N1CCC(CCOc2ccccc2)(C(=O)OCC)CC1	none (no result: HttQ103 aggreg, Epigenetic derep, HTT ATP protect)
O=C1/C(=C/c2ccncc2)SC(=S)N1Cc1ccccc1	Epigenetic derep 15.8µM
CC(=O)N1CCc2c(sc(NC(=O)CSc3ccc(F)cc3)c2-c2nc3ccccc3s2)C1	none (no result: HttQ103 aggreg, HTT ATP protect)
CCN1CCC(O)(C#Cc2ccccc2)CC1	none (no result: HttQ103 aggreg, Epigenetic derep, HTT ATP protect)
Cn1c(=O)c2c(nc(NCCc3ccccc3)n2Cc2ccc(Cl)cc2)n(C)c1=O	none (no result: HttQ103 aggreg, HTT ATP protect)
FC(F)(F)c1nnc2c(Sc3ccccc3)nc3ccccc3n12	none
Cc1ccccc1OCCSCc1nc2ccccc2[nH]1	PINK1 expr mod inconclusive, HttQ103 aggreg 3.5µM
CC(C)n1c(NCCc2ccccc2)nc2c1c(=O)n(C)c(=O)n2C	HttQ103 aggreg 11µM
O=C(CSc1nc(O)cc(=O)n1-c1ccccc1)Nc1ccc(Br)cn1	HttQ103 aggreg inconclusive
O=C(CSc1ccc(F)cc1)NC(=O)c1ccccc1	none (no result: HttQ103 aggreg, Epigenetic derep, HTT ATP protect)
NS(=O)(=O)c1ccc(NC(=S)Nc2ccc(S(=O)(=O)N3CCCC3)cc2)cc1	none
CC(=O)Nc1ccc(SCC(=O)c2cc(C)n(-c3ccccc3)c2C)cc1	none
O=C1C=CC(=O)C(C2=C3C(=O)N(CCc4ccccc4)CC(=O)N3CCC2)=C1	HttQ103 aggreg 7.1µM (no result: HTT ATP protect)
O=C(COC(=O)c1ccccc1Nc1ccc(SC(F)F)cc1)NC1CC1	none
Cc1nn(CC(O)COc2ccc3c(c2)CCC3)c(C)c1C (centres undefined)	none
Nc1nc2ncc(C(=O)c3cc(Cl)cc(Cl)c3O)cc2s1	none
CC(C)(C)Cc1c(-c2ccc(C#N)cc2)nc2c(Cl)cc(C(F)(F)F)cn12	PINK1 expr mod 35.5µM (no result: HttQ103 aggreg, Epigenetic derep, HTT ATP protect)
CN1CCCC(OC(=O)c2cccc(Br)c2)C1 (centres undefined)	none (no result: HttQ103 aggreg, Epigenetic derep, HTT ATP protect)
O=C(O)/C=C/c1ccc2noc(-c3ccccc3)c2c1	HttQ103 aggreg 4µM
O=C(COc1ccccc1/C=C1\SC(=S)NC1=O)Nc1ccc(F)cc1	PINK1 expr mod 32µM (no result: HttQ103 aggreg, Epigenetic derep, HTT ATP protect)
CCc1ccc(/C=C2\CN(CC)Cc3c2nc2ccccc2c3C(=O)O)cc1	HttQ103 aggreg inconclusive, Epigenetic derep 16µM
CN1\C(=C/C=C/C=C/C=[N+](C)C)C(C)(C)c2ccccc21	PINK1 expr mod inconclusive, HttQ103 aggreg 10µM
N=c1n(CC(=O)c2ccc([N+](=O)[O-])cc2)c2ccccc2n1Cc1ccccc1	PINK1 expr mod inconclusive, HttQ103 aggreg inconclusive, Epigenetic derep 22µM
CCN1C/C(=C/c2cccs2)c2nc3ccccc3c(C(=O)O)c2C1	none
CCc1ccc(/C=C2\SC(=S)N(CCC(=O)N3CCN(C)CC3)C2=O)cc1	HTT ATP protect 18µM
N=c1n(CC(=O)c2ccc([N+](=O)[O-])cc2)c2ccccc2n1Cc1ccc(Cl)cc1	Epigenetic derep 16µM
O=C(Nc1nnc(C(F)(F)F)s1)C1COc2ccccc2O1 (centres undefined)	PINK1 expr mod inconclusive, HttQ103 aggreg 25µM
CN(C)c1ccc(N=Nc2ccccc2C(=O)OCC(=O)NC2CCCC2)cc1	HttQ103 aggreg 6.3µM
CCOCC(=O)Nc1ccc2c(c1)OCCO2	none
CCc1c(C)nc2ncnn2c1NCCc1ccc(OC)c(OC)c1	HttQ103 aggreg 10µM
CCCCC[C@H](O)C/C=C1/C(=O)C=C[C@@H]1C/C=C\CCCC(=O)O	HTT ATP protect 11µM (no result: PINK1 expr mod, HttQ103 aggreg)
CC(C)(C)CC(=O)Nc1nnc(C(F)(F)F)s1	none
